# “And” between values parts separate entries of the source, which are not always exact repeats. Equal values may be shown once. The source holds several records for some structures; these can differ, active in one and inactive in another. The source made the active and inactive calls. How the source made its calls: active means hit-call score of the fitted dose curve at least 0.9, where 1 is the maximum; inactive means score below 0.9.
# Key:
# [1] = read-out: Urokinase-type plasminogen activator receptor (uPAR), PLAUR (gene 5329); test: BSK_4H_uPAR: BioMAP Diversity Plus: 4H Assay for Urokinase-type plasminogen activator receptor (uPAR) Biomarker Activity (AID 2283030); details: primary human endothelial cells (HUVEC); actives raise or lower the signal
# How it was run: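 uPAR level read by ELISA on HUVEC cultures (BioMAP 4H) 24 h post-dosing, analyzed for gain or loss relative to DMSO. Parallel SRB staining assessed overt cytotoxicity.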
# [2] = read-out: Vascular endothelial growth factor receptor 2 (Homo sapiens) (UniProt P35968); test: BSK_4H_VEGFRII: BioMAP Diversity Plus: 4H Assay for Vascular endothelial growth factor receptor 2 (VEGFR2) Biomarker Activity (AID 2283031); details: primary human endothelial cells (HUVEC); actives raise or lower the signal;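 on AC50: cell-surface VEGFR2 protein level quantified by ELISA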
# How it was run: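 Measured by ELISA after 24 h of compound treatment: VEGFR2 on primary human umbilical vein endothelial cells, fitted in both directions relative to DMSO. Parallel cultures received SRB staining (560 nm) for overt cytotoxicity.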
# [3] = read-out: Human Leukocyte Antigen - DR isotype (HLADR), HLA-DRA (gene 3122); test: BSK_BE3C_HLADR: BioMAP Diversity Plus: BE3C Assay for Human Leukocyte Antigen - DR isotype (HLADR) Biomarker Activity (AID 2283032); details: primary human bronchial epithelial cells; actives raise or lower the signal
# How it was run: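 Cell-surface HLA-DR ELISA readout at 24 h after dosing in the BE3C primary human lung bronchial epithelial system; gain or loss of signal against DMSO, with parallel sulforhodamine B staining of total protein for overt cytotoxicity.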
# [4] = read-out: Vascular cell adhesion molecule 1 (VCAM1), VCAM1 (gene 7412); test: BSK_4H_VCAM1: BioMAP Diversity Plus: 4H Assay for Vascular cell adhesion molecule 1 (VCAM1) Biomarker Activity (AID 2283033); details: primary human endothelial cells (HUVEC); actives raise or lower the signal;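 on outcome: cell-surface VCAM-1 protein measured by ELISA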
# How it was run: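 VCAM-1 ELISA read 24 h after chemical dosing of HUVEC in the BioMAP 4H system, with gain or loss of signal fitted relative to DMSO. Parallel SRB staining (560 nm) checked overt cytotoxicity.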
# [5] = read-out: Interferon-gamma inducible Protein 10 (IP10), CXCL10 (gene 3627); test: BSK_BE3C_IP10: BioMAP Diversity Plus: BE3C Assay for Interferon-gamma inducible Protein 10 (IP10) Biomarker Activity (AID 2283034); details: primary human bronchial epithelial cells; actives raise or lower the signal
# How it was run: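 IP-10 quantified by ELISA in human primary bronchial epithelial cell cultures at 24 hours post-dosing. Gain or loss of signal fitted relative to DMSO; parallel SRB staining assessed overt cytotoxicity.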
# [6] = read-out: Monokine induced gamma interferon (MIG), CXCL9 (gene 4283); test: BSK_BE3C_MIG: BioMAP Diversity Plus: BE3C Assay for Monokine induced gamma interferon (MIG) Biomarker Activity (AID 2283035); details: primary human bronchial epithelial cells; actives raise or lower the signal
# How it was run: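 Dose cells (human primary bronchial epithelial), incubate 24 h, quantify MIG by ELISA, then fit concentration–response in both directions relative to DMSO control.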
# [7] = read-out: Plasminogen activator inhibitor-1 (PAI1), SERPINE1 (gene 5054); test: BSK_BE3C_PAI1: BioMAP Diversity Plus: BE3C Assay for Plasminogen activator inhibitor-1 (PAI1) Biomarker Activity (AID 2283037); details: primary human bronchial epithelial cells; actives raise or lower the signal
# How it was run: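 PAI-1 was measured by ELISA in human primary bronchial epithelial cultures 24 h after chemical dosing, with cytotoxicity checked by SRB total-protein staining in parallel cultures. Activity was fitted in both directions relative to DMSO.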
# [8] = read-out: urokinase plasminogen activator (uPA), PLAU (gene 5328); test: BSK_BE3C_uPA: BioMAP Diversity Plus: BE3C Assay for urokinase plasminogen activator (uPA) Biomarker Activity (AID 2283038); details: primary human bronchial epithelial cells; actives raise or lower the signal;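 on outcome: uPA protein level quantified by ELISA in cell cultures; uPA read one day after compound addition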
# How it was run: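 ELISA for uPA on human primary bronchial epithelial cultures 24 h post-treatment, gain or loss against DMSO. Parallel SRB staining (0.1% after 10% TCA fixation, 560 nm) assessed overt cytotoxicity.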
# [9] = read-out: Urokinase-type plasminogen activator receptor (uPAR), PLAUR (gene 5329); test: BSK_BE3C_uPAR: BioMAP Diversity Plus: BE3C Assay for Urokinase-type plasminogen activator receptor (uPAR) Biomarker Activity (AID 2283039); details: primary human bronchial epithelial cells; actives raise or lower the signal;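 on outcome: cells exposed to compound for one day before measurement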
# How it was run: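 uPAR levels were measured by ELISA after 24 h compound treatment of primary human bronchial epithelial cells, fitted in both directions relative to DMSO. Parallel SRB staining served as the cytotoxicity read-out.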
# [10] = read-out: Interleukin-6 (IL6), IL6 (gene 3569); test: BSK_CASM3C_IL6: BioMAP Diversity Plus: CASM3C Assay for Interleukin-6 (IL6) Biomarker Activity for (AID 2283040); details: primary human coronary artery smooth muscle cells; actives raise or lower the signal
# [11] = read-out: Tissue plasminogen activator (tPA), PLAT (gene 5327); test: BSK_BE3C_tPA: BioMAP Diversity Plus: BE3C Assay for Tissue plasminogen activator (tPA) Biomarker Activity (AID 2283041); details: primary human bronchial epithelial cells; actives raise or lower the signal;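 on outcome: tPA level quantified by ELISA one day after compound addition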
# How it was run: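 tPA measured by ELISA 24 h after dosing human primary bronchial epithelial cells (BE3C system). Changes in either direction were fitted against DMSO. Parallel cultures were stained with SRB to flag overt cytotoxicity.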
# [12] = read-out: Interleukin-8 (IL8), CXCL8 (gene 3576); test: BSK_CASM3C_IL8: BioMAP Diversity Plus: CASM3C Assay for Interleukin-8 (IL8) Biomarker Activity (AID 2283042); details: primary human coronary artery smooth muscle cells; actives raise or lower the signal;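 further: IL-8 protein level quantified by ELISA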
# [13] = read-out: Human Leukocyte Antigen - DR isotype (HLADR), HLA-DRA (gene 3122); test: BSK_CASM3C_HLADR: BioMAP Diversity Plus: CASM3C Assay for Human Leukocyte Antigen - DR isotype (HLADR) Biomarker Activity (AID 2283043); details: primary human coronary artery smooth muscle cells; actives raise or lower the signal;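 further: cell-surface HLA-DR protein level quantified by ELISA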
# [14] = read-out: Macrophage colony-stimulating factor (MCSF), CSF1 (gene 1435); test: BSK_CASM3C_MCSF: BioMAP Diversity Plus: CASM3C Assay for Macrophage colony-stimulating factor (MCSF) Biomarker Activity (AID 2283044); details: primary human coronary artery smooth muscle cells; actives raise or lower the signal;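 further: M-CSF protein amount quantified by ELISA after 24 h exposure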
# [15] = read-out: Low-density lipoprotein receptor (LDLR), LDLR (gene 3949); test: BSK_CASM3C_LDLR: BioMAP Diversity Plus: CASM3C Assay for Low-density lipoprotein receptor (LDLR) Biomarker Activity (AID 2283045); details: primary human coronary artery smooth muscle cells; actives raise or lower the signal;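 further: LDLR protein level on the cell surface quantified by ELISA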
# [16] = read-out: Monocyte Chemoattractant Protein-1 (MCP1), CCL2 (gene 6347); test: BSK_CASM3C_MCP1: BioMAP Diversity Plus: CASM3C Assay for Monocyte Chemoattractant Protein-1 (MCP1) Biomarker Activity (AID 2283046); details: primary human coronary artery smooth muscle cells; actives raise or lower the signal;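 further: MCP-1 level quantified by ELISA 24 h after dosing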
# [17] = BSK_CASM3C_Proliferation: Cell Proliferation Assessment in the BioMAP Diversity Plus: CASM3C Assay (AID 2283047); details: primary human coronary artery smooth muscle cells;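 further: sulforhodamine B total protein stain as relative cell number at 560 nm; sub-confluent cells exposed 48 h before staining; fitted both ways against DMSO so gain or loss of cell number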
# [18] = read-out: Monokine induced gamma interferon (MIG), CXCL9 (gene 4283); test: BSK_CASM3C_MIG: BioMAP Diversity Plus: CASM3C Assay for Monokine induced gamma interferon (MIG) Biomarker Activity (AID 2283048); details: primary human coronary artery smooth muscle cells; actives raise or lower the signal;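 further: MIG protein level measured by ELISA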
# [19] = read-out: serum amyloid A (SAA), SAA1 (gene 6288); test: BSK_CASM3C_SAA: BioMAP Diversity Plus: CASM3C Assay for serum amyloid A (SAA) Biomarker Activity (AID 2283049); details: primary human coronary artery smooth muscle cells; actives raise or lower the signal;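 further: SAA protein level quantified by ELISA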
# [20] = read-out: Transforming growth factor beta 1 (TGFb1), TGFB1 (gene 7040); test: BSK_BE3C_TGFb1: BioMAP Diversity Plus: BE3C Assay for Transforming growth factor beta 1 (TGFb1) Biomarker Activity (AID 2283036;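 further: TGF-b1 protein level measured by ELISA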); details: primary human bronchial epithelial cells; actives raise or lower the signal
# How it was run: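 ELISA readout of TGF-b1 from human lung bronchial epithelial primary cells, taken 24 h post-treatment. Gain or loss of signal fitted relative to DMSO baseline, with parallel SRB staining for overt cytotoxicity.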
smiles,measurement,setting,value
Clc1ccc(Cl)cc1,outcome,[1],inactive
same,outcome,[2],inactive
same,outcome,[3],inactive
same,outcome,[4],inactive
same,outcome,[5],inactive
same,outcome,[6],inactive
same,outcome,[7],inactive
same,outcome,[8],inactive
same,outcome,[9],inactive
same,outcome,[10],inactive
same,outcome,[11],inactive
same,outcome,[12],inactive
same,outcome,[13],inactive
same,outcome,[14],inactive
same,outcome,[15],inactive
same,outcome,[16],inactive
same,outcome,[17],inactive
same,outcome,[18],inactive
same,outcome,[19],inactive
CC(C)C(=O)OCC(C)(C)C(OC(=O)C(C)C)C(C)C (stereo not drawn),outcome,[1],inactive
same,outcome,[2],inactive
same,outcome,[3],inactive
same,outcome,[4],inactive
same,outcome,[5],inactive
same,outcome,[6],inactive
same,outcome,[20],inactive
same,outcome,[7],inactive
same,outcome,[8],inactive
same,outcome,[9],inactive
same,outcome,[10],inactive
same,outcome,[11],inactive
same,outcome,[12],inactive
same,outcome,[13],inactive
same,outcome,[14],inactive
same,outcome,[15],inactive
same,outcome,[16],inactive
same,outcome,[17],inactive
same,outcome,[18],inactive
same,outcome,[19],inactive
O=C(N[C@H]1CN2CCC1CC2)c1cc2ccoc2cn1,outcome,[1],inactive
same,outcome,[2],inactive
same,outcome,[3],inactive
same,outcome,[4],inactive
same,outcome,[5],inactive
same,outcome,[6],inactive
same,outcome,[7],inactive
same,outcome,[8],inactive
same,outcome,[9],inactive
same,outcome,[10],inactive
same,outcome,[11],inactive
same,outcome,[12],inactive
same,outcome,[13],inactive
same,outcome,[14],inactive
same,outcome,[15],inactive
same,outcome,[16],inactive
same,outcome,[17],inactive
same,outcome,[18],inactive
same,outcome,[19],inactive
c1cc2ccc3cccc4ccc(c1)c2c34,outcome,[1],inactive
same,outcome,[2],inactive
same,AC50,[4],15.5 µM (active)
same,outcome,[5],inactive
same,outcome,[6],inactive
same,outcome,[20],inactive
same,outcome,[7],inactive
same,outcome,[8],inactive
same,outcome,[9],inactive
same,outcome,[10],inactive
same,outcome,[11],inactive
same,outcome,[12],inactive
same,outcome,[13],inactive
same,outcome,[14],inactive
same,AC50,[15],9.87 µM (active)
same,outcome,[16],inactive
same,outcome,[17],inactive
same,outcome,[18],inactive
same,outcome,[19],inactive
O=C(O)C(F)(F)C(F)(F)C(F)(F)C(F)(F)C(F)(F)C(F)(F)C(F)(F)C(F)(F)C(F)(F)F,AC50,[1],47 µM (active) and 55 µM (active)
same,outcome,[1],inactive
same,AC50,[2],43.2 µM (active) and 55.4 µM (active)
same,outcome,[2],inactive
same,AC50,[4],33.8 µM (active) and 46.9 µM (active) and 46 µM (active)
same,AC50,[5],9.39 µM (active) and 8.59 µM (active) and 8.35 µM (active)
same,AC50,[6],28.6 µM (active) and 26.9 µM (active) and 12.7 µM (active)
same,AC50,[7],14.2 µM (active) and 14.4 µM (active) and 12.8 µM (active)
same,AC50,[8],16.1 µM (active) and 7.94 µM (active)
same,outcome,[8],inactive
same,AC50,[9],30.8 µM (active) and 16.4 µM (active) and 14.7 µM (active)
same,outcome,[10],inactive
same,AC50,[11],14.9 µM (active) and 14.1 µM (active) and 14.5 µM (active)
same,outcome,[12],inactive
same,outcome,[13],inactive
same,outcome,[14],inactive
same,outcome,[15],inactive
same,outcome,[16],inactive
same,outcome,[17],inactive
same,outcome,[18],inactive
same,outcome,[19],inactive
ClC1=C(Cl)[C@]2(Cl)[C@@H]3[C@H]4C[C@H]([C@@H]5O[C@H]45)[C@@H]3[C@@]1(Cl)C2(Cl)Cl,outcome,[1],inactive
same,outcome,[2],inactive
same,outcome,[3],inactive
same,outcome,[4],inactive
same,outcome,[5],inactive
same,outcome,[6],inactive
same,outcome,[20],inactive
same,outcome,[7],inactive
same,outcome,[8],inactive
same,outcome,[9],inactive
same,outcome,[10],inactive
same,outcome,[11],inactive
same,outcome,[12],inactive
same,outcome,[13],inactive
same,outcome,[14],inactive
same,outcome,[15],inactive
same,outcome,[16],inactive
same,outcome,[17],inactive
same,outcome,[18],inactive
same,outcome,[19],inactive
